# High-throughput results: PubChem BioAssay, National Center for Advancing Translational Sciences (NCATS)
# SARS PLpro yeast – blocks SARS-CoV papain-like protease in a yeast assay; 0.19% of 330,000 active; Potency, µM (doses to about 32.9 µM), for the others: at the top dose activity, positive = growth rescue, hits mostly activators; S. cerevisiae expressing SARS-CoV PLpro, growth rescue; further: potency means the concentration at half of the fitted maximal effect; 0% is about no effect; nearly all actives have a fitted effect of over 55% in size
# Pf growth 48h – inhibits P. falciparum growth in the first generation, 48 h. Potency, µM (top dose mostly 28.7 µM), inactives show at the top dose activity change, negative = inhibition, hits mostly inhibitors. 5.9% of 310,000 active. P. falciparum luciferase growth in erythrocytes, 48 h. AID 504832; active means well fitted inhibition curve with a large enough effect; inconclusive means small, poorly fitted or top-dose-only effect, or another doubt; inactive means no such curve, though single readings can be large or run the other way; further: potency means the concentration at half of the fitted maximal effect; on the % scale 0 is the no-effect control and ±100 the full control effect
#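 Luciferase-expressing P. falciparum in infected erythrocytes (2% hematocrit, 0.1% parasitemia final) in RPMI 1640/0.5% Albumax were exposed to compound for 48 hours at 37 C, 5% CO2; growth read as luminescence.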
# Pf growth 96h – inhibits malaria parasite growth, 96 h | Potency, µM (doses to about 28.7 µM), without a hit: top-dose activity change, negative = inhibition, usual class: inhibitors | P. falciparum luciferase reporter growth, 96 h | 6.9% of 320,000 active | AID 504834; active means well fitted inhibition curve with a large enough effect; inconclusive means small, poorly fitted or top-dose-only effect, or another doubt; inactive means no such curve, though single readings can be large or run the other way; further: potency means the concentration at half of the fitted maximal effect; on the % scale 0 is the no-effect control and ±100 the full control effect
#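 P. falciparum expressing integrated firefly luciferase, in erythrocytes at 2% hematocrit, 0.05% parasitemia, incubated with compounds 96 h at 37 C, 5% CO2. Growth inhibition read as loss of luminescence; two-generation exposure targets delayed-death apicoplast inhibitors.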
# CHX counter – counter-screen for Shiga toxin inhibitors: cycloheximide protein synthesis inhibition; AID 2314; max response, %; 12% of 300,000 active; cell reporter, cycloheximide protein synthesis inhibition counterscreen; in the data active means max response mostly above about 13%, no sharp cut-off; inactive means mostly below about 14%; further: read at 38.3 µM for the half of the compounds with a filed dose; 0% is about no effect
# Shiga toxin inh – inhibitors of Shiga toxin in Vero cells. Vero cells, Shiga toxin protein synthesis inhibition reporter. AID 2315. 9.2% of 290,000 active. inhibition, % at 38.7 µM; in the data active means inhibition mostly above about 28%, no sharp cut-off; inactive means mostly below about 43%; further: 0% is about no effect
# NS1 function inh – blocks influenza NS1 protein function. 0.4% of 270,000 active. AID 2326. Potency, µM (doses to about 46.1 µM), inactives show at the highest dose activity, positive = more growth; further: potency means the concentration at half of the fitted maximal effect; actives are rising curves; nearly all actives have a fitted effect of over 50% in size
#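 OD600 was taken as the measure of yeast growth restored by compound in an NS1-expressing S. cerevisiae strain. Cells had been washed out of glucose medium and diluted 1:100 into galactose -URA medium, pH 6.0.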
# * = called active by the depositor; ? = inconclusive; / = no result shown; ! = not active in a repeat. Most compounds without a hit are left out; they make up all but 21% or so of the library. Unless noted, the call rests on the fitted dose curve.
SMILES,SARS PLpro yeast,Pf growth 48h,Pf growth 96h,CHX counter,Shiga toxin inh,NS1 function inh
COc1ccc2c(c1)sc(N)[n+]2Cc1cc(C)cc2cccnc12,-5%,9.3µM*,?,-7,8,-12%
CCN(CC(=O)Nc1ccc2c(c1)OCCO2)C(=O)c1ccc(Cl)cc1Cl,-1%,89%,143%,/,/,/
COc1ccc(N(C)S(=O)(=O)c2c(C)[nH]c(=O)[nH]c2=O)cc1,0%,27%,?,-7,-19,0%
O=[N+]([O-])/C(C(Cl)=C(Cl)Cl)=C(\Sc1ccccc1)N1CCCCC1,-1%,-29%,0%,-2,12,-2%
Cc1cc(C)n(/N=C/c2ccc(O)cc2)c(=O)c1C#N,0%,8%,0%,-3,-2,4%
COC(=O)c1cc(NC(=O)C2CCCN(S(=O)(=O)c3c(C)n[nH]c3C)C2)cc(C(=O)OC)c1 (stereo unspecified),4%,?,24%,-3,2,/
COc1ccccc1N(CC(=O)NC1CCCC1)C(=O)c1oc(C(C)(C)C)cc1C,0%,?,20%,-4,-3,0%
COc1ccccc1OC(C)C(=O)N1CCN(Cc2ccc3c(c2)OCO3)CC1 (stereo unspecified),-3%,-4%,14%,-3,-15,-7%
CCC(=O)Nc1c(C(=O)Nc2cccc(OC)c2)oc2ccccc12,0%,117%,54%,18*,37,-5%
N#Cc1cnc2sc3ccccc3n2c1=N,-4%,/,-19%,47*,51*,-68%
COc1ccc(CNCCc2c(C)[nH]c3ccc(OC(F)(F)F)cc23)c(OC)c1,1%,5.2µM*,?,-5,-20,6%
CN(C)CCCn1cnc2c(c1=N)C(c1ccccc1)c1ccc3ccccc3c1O2 (stereo unspecified),-1%,1.5µM*,2.1µM*,-8,-15,1%
COCCNC(=O)C(c1ccc(F)cc1)N(C(=O)CCC(=O)Nc1ccccn1)c1ccc(C)cc1 (stereo unspecified),1%,-8%,1.3µM*,-1,3,5%
C[N+]1(CC2COC(c3ccccc3)(C3CCCCC3)O2)CCCCC1 (stereo unspecified),/,1.1µM*,5.9µM*,/,/,/
O=C(CC(=O)Nc1ccc(Cl)cc1)N/N=C\c1cccc(F)c1,2%,2%,10µM*,-6,-3,7%
Cc1ccc2[nH]c3ccccc3c(=O)c2c1,-11%,/,34%,28*,48*,-98%
CCC(C)C(=O)Nc1nc(C)c(-c2csc(Nc3cc(Cl)ccc3OC)n2)s1 (stereo unspecified),2%,10µM*,15µM*,-3,-17,?
CC(NC(=O)Nc1cccc([N+](=O)[O-])c1)(C(F)(F)F)C(F)(F)F,-14%,?,?,-2,-5,-11%
CC1CCC(NC(=O)CSc2nnnn2C)CC1 (stereo unspecified),-2%,22%,91%,/,/,/
COCCN(C(=O)COC(=O)c1sccc1C)c1c(N)n(Cc2ccccc2)c(=O)[nH]c1=O,-2%,18%,-24%,-6,-26,0%
O=C(O)[C@H](Cc1ccccc1)N1Cc2ccccc2C1=O,-1%,/,16%,-8,-9,-2%
O=C1c2ccccc2C(=O)N1Cc1nc(-c2ccccn2)no1,/,115%,17%,46*,47*,-3%
COC(=O)[C@@]1(Cc2ccc(F)cc2)[C@H]2c3cc(C(=O)N(C)C)n(CCSCCO)c3C[C@H]2CN1C(=O)c1ccccc1,6%,6.6µM*,13µM*,-4,-12,-6%
CCN1CCN(C(CNS(=O)(=O)c2ccccc2)c2ccccc2)CC1 (stereo unspecified),-1%,17%,2%,-3,-8,-1%
COc1ccc(OC)c(Cc2nnc(CCC(=O)N3CCCCC3)o2)c1,-1%,11%,?,22*,73*,-5%
C/C(=N\Nc1cccc(C(=O)O)c1)c1cc2ccccc2o1,-7%,113%,70%,71*,198*,/
Cc1ccc(-n2c(SCC(=O)Nc3ccc4c5c(cccc35)CC4)nc(O)cc2=O)cc1,?,2.9µM*,2.6µM*,-3,-12,?
CCN=C1SC(CC(=O)NC(C)c2ccccc2)C(=O)N1CC (stereo unspecified),-1%,6%,24%,-3,-4,4%
